Assay results taken from PubChem BioAssay AID1159580 (chemical genetic matrix, 2015).
About 2,000 (36%) of roughly 5,500 compounds were called active. Not shown: some 18% with an inconclusive outcome. This is one part of the list. Values without a mark were called inactive. No stated cut-off is given here; in the data, active means normalized growth mostly below about 0.91 (no sharp cut-off); inconclusive means no clear call, values can overlap the other calls; inactive means mostly above about 0.92.

Experiment: chemical genetic growth profiling, strain panel (AID 1159580);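 further: tested at 20 µM; growth read once vehicle control cultures reached saturation at 30 °C; 1 = growth at the plate median or of vehicle wells; lower values mean less growth of the strain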
Settings: growth OD

With `COc1cc2occ(-c3ccccc3)c(=O)c2c(OC)c1C` as the compound, how does the normalized growth (S. cerevisiae deletion strains, locus YJR043C, strain POL32, hits give low values) read?
The normalized growth was 0.937.

What about the normalized growth (S. cerevisiae deletion strains, locus YJR075W, strain HOC1, hits give low values) of the same compound?
The normalized growth was 0.908.

What about the normalized growth (S. cerevisiae deletion strains, locus YKL009W, strain mrt4, hits give low values) of the same compound?
The normalized growth was 0.941.

And the normalized growth (S. cerevisiae deletion strains, locus YKL068W, hits give low values)?
The normalized growth was 0.965.

And the normalized growth (S. cerevisiae deletion strains, locus YKL085W, strain MDH1 (second series), hits give low values)?
The normalized growth was 0.952.

What about the normalized growth (S. cerevisiae deletion strains, locus YKL085W, strain MDH1, hits give low values) of the same compound?
The normalized growth was 0.952.

What about the normalized growth (S. cerevisiae deletion strains, locus YKL160W, strain elf1, hits give low values) of the same compound?
The normalized growth was 0.969.

And the normalized growth (S. cerevisiae deletion strains, locus YKL190W, strain CNB1, hits give low values)?
The normalized growth was 0.961.

And the normalized growth (S. cerevisiae deletion strains, locus YKR001C, strain vps1, hits give low values)?
Its normalized growth is 0.855 (active).

What about the normalized growth (S. cerevisiae deletion strains, locus YKR026C, strain gcn3, hits give low values) of the same compound?
The normalized growth was 0.973.

And the normalized growth (S. cerevisiae deletion strains, locus YKR091W, strain srl3, hits give low values)?
The normalized growth was 0.976.

What about the normalized growth (S. cerevisiae deletion strains, locus YLL001W, strain dnm1, hits give low values) of the same compound?
Its normalized growth is 0.98.

And the normalized growth (S. cerevisiae deletion strains, locus YLL026W, hits give low values)?
Its normalized growth is 0.971.

And the normalized growth (S. cerevisiae deletion strains, locus YLL041C, strain sdh2, hits give low values)?
The normalized growth was 0.976.

And the normalized growth (S. cerevisiae deletion strains, locus YLR027C, strain aat2, hits give low values)?
Its normalized growth is 0.979.

What about the normalized growth (S. cerevisiae deletion strains, locus YLR039C, strain RIC1, hits give low values) of the same compound?
The normalized growth was 0.763.

And the normalized growth (S. cerevisiae deletion strains, locus YLR058C, strain SHM2, hits give low values)?
Its normalized growth is 0.951.

What about the normalized growth (S. cerevisiae deletion strains, locus YLR102C, strain apc9, hits give low values) of the same compound?
The normalized growth was 0.96.

What about the normalized growth (S. cerevisiae deletion strains, locus YLR221C, strain rsa3, hits give low values) of the same compound?
Its normalized growth is 0.979.

What about the normalized growth (S. cerevisiae deletion strains, locus YLR258W, strain gsy2, hits give low values) of the same compound?
Its normalized growth is 0.97.

What about the normalized growth (S. cerevisiae deletion strains, locus YLR262C, strain YPT6 (second series), hits give low values) of the same compound?
Its normalized growth is 0.766 (active).

And the normalized growth (S. cerevisiae deletion strains, locus YLR262C, strain YPT6, hits give low values)?
The normalized growth was 0.725.

What about the normalized growth (S. cerevisiae deletion strains, locus YLR268W, strain sec22, hits give low values) of the same compound?
Its normalized growth is 0.873 (active).

And the normalized growth (S. cerevisiae deletion strains, locus YLR320W, strain mms22, hits give low values)?
Its normalized growth is 0.902.

What about the normalized growth (S. cerevisiae deletion strains, locus YLR330W, strain CHS5, hits give low values) of the same compound?
The normalized growth was 0.957.

And the normalized growth (S. cerevisiae deletion strains, locus YLR342W, strain FKS1 (second series), hits give low values)?
The normalized growth was 0.714 (active).

What about the normalized growth (S. cerevisiae deletion strains, locus YLR342W, strain FKS1, hits give low values) of the same compound?
The normalized growth was 0.968.

What about the normalized growth (S. cerevisiae deletion strains, locus YLR357W, strain rsc2, hits give low values) of the same compound?
The normalized growth was 0.97.

What about the normalized growth (S. cerevisiae deletion strains, locus YLR370C, strain arc18, hits give low values) of the same compound?
Its normalized growth is 0.962.

And the normalized growth (S. cerevisiae deletion strains, locus YLR371W, strain rom2, hits give low values)?
The normalized growth was 0.923.

And the normalized growth (S. cerevisiae deletion strains, locus YLR384C, strain iki3, hits give low values)?
Its normalized growth is 0.976.

What about the normalized growth (S. cerevisiae deletion strains, locus YLR418C, strain cdc73, hits give low values) of the same compound?
The normalized growth was 0.788 (active).

And the normalized growth (S. cerevisiae deletion strains, locus YML016C, strain PPZ1, hits give low values)?
The normalized growth was 0.956.

And the normalized growth (S. cerevisiae deletion strains, locus YML032C, strain rad52, hits give low values)?
The normalized growth was 0.898 (active).

What about the normalized growth (S. cerevisiae deletion strains, locus YML120C, strain ndi1, hits give low values) of the same compound?
The normalized growth was 0.951.

And the normalized growth (S. cerevisiae deletion strains, locus YML124C, strain tub3, hits give low values)?
Its normalized growth is 0.942.

What about the normalized growth (S. cerevisiae deletion strains, locus YMR058W, strain fet3, hits give low values) of the same compound?
Its normalized growth is 0.97.

And the normalized growth (S. cerevisiae deletion strains, locus YMR078C, strain ctf18, hits give low values)?
The normalized growth was 0.927.

What about the normalized growth (S. cerevisiae deletion strains, locus YMR125W, strain sto1, hits give low values) of the same compound?
Its normalized growth is 1.

What about the normalized growth (S. cerevisiae deletion strains, locus YMR129W, hits give low values) of the same compound?
Its normalized growth is 0.981.

What about the normalized growth (S. cerevisiae deletion strains, locus YMR205C, strain PFK2, hits give low values) of the same compound?
Its normalized growth is 0.932.

What about the normalized growth (S. cerevisiae deletion strains, locus YMR223W, strain ubp8, hits give low values) of the same compound?
Its normalized growth is 0.885 (active).

What about the normalized growth (S. cerevisiae deletion strains, locus YMR231W, strain pep5, hits give low values) of the same compound?
Its normalized growth is 0.998.

What about the normalized growth (S. cerevisiae deletion strains, locus YMR263W, strain SAP30, hits give low values) of the same compound?
The normalized growth was 0.926.

And the normalized growth (S. cerevisiae deletion strains, locus YMR307W, strain GAS1, hits give low values)?
Its normalized growth is 0.665.

And the normalized growth (S. cerevisiae deletion strains, locus YNL067W, strain RPL9B, hits give low values)?
The normalized growth was 0.95.

And the normalized growth (S. cerevisiae deletion strains, locus YNL071W, strain lat1, hits give low values)?
Its normalized growth is 0.819 (active).

What about the normalized growth (S. cerevisiae deletion strains, locus YNL128W, strain TEP1, hits give low values) of the same compound?
The normalized growth was 0.963.

And the normalized growth (S. cerevisiae deletion strains, locus YNL153C, strain GIM3, hits give low values)?
Its normalized growth is 0.991.

What about the normalized growth (S. cerevisiae deletion strains, locus YNL209W, strain ssb2, hits give low values) of the same compound?
The normalized growth was 0.988.

And the normalized growth (S. cerevisiae deletion strains, locus YNL233W, strain BNI4, hits give low values)?
The normalized growth was 0.908.

And the normalized growth (S. cerevisiae deletion strains, locus YNL248C, strain rpa49, hits give low values)?
The normalized growth was 0.98.

And the normalized growth (S. cerevisiae deletion strains, locus YNL250W, strain rad50, hits give low values)?
The normalized growth was 0.956.

What about the normalized growth (S. cerevisiae deletion strains, locus YNL271C, strain bni1, hits give low values) of the same compound?
Its normalized growth is 0.937.

What about the normalized growth (S. cerevisiae deletion strains, locus YNL298W, strain CLA4, hits give low values) of the same compound?
Its normalized growth is 0.946.

And the normalized growth (S. cerevisiae deletion strains, locus YNL307C, strain MCK1, hits give low values)?
The normalized growth was 0.664 (active).

What about the normalized growth (S. cerevisiae deletion strains, locus YNL322C, strain KRE1 (second series), hits give low values) of the same compound?
Its normalized growth is 0.991.

And the normalized growth (S. cerevisiae deletion strains, locus YNL322C, strain KRE1, hits give low values)?
Its normalized growth is 0.965.

What about the normalized growth (S. cerevisiae deletion strains, locus YNR049C, strain mso1, hits give low values) of the same compound?
Its normalized growth is 0.985.

What about the normalized growth (S. cerevisiae deletion strains, locus YNR052C, strain pop2, hits give low values) of the same compound?
The normalized growth was 0.933.

And the normalized growth (S. cerevisiae deletion strains, locus YOL006C, strain TOP1, hits give low values)?
The normalized growth was 0.787.

What about the normalized growth (S. cerevisiae deletion strains, locus YOL012C, strain htz1) of the same compound?
Its normalized growth is 0.865.

What about the normalized growth (S. cerevisiae deletion strains, locus YOL147C, strain pex11, hits give low values) of the same compound?
The normalized growth was 0.923 (active).

And the normalized growth (S. cerevisiae deletion strains, locus YOR001W, strain rrp6, hits give low values)?
Its normalized growth is 1.

And the normalized growth (S. cerevisiae deletion strains, locus YOR061W, strain CKA2, hits give low values)?
Its normalized growth is 0.96.

What about the normalized growth (S. cerevisiae deletion strains, locus YOR069W, strain VPS5, hits give low values) of the same compound?
The normalized growth was 0.968.

And the normalized growth (S. cerevisiae deletion strains, locus YOR070C, strain gyp1, hits give low values)?
The normalized growth was 0.982.

And the normalized growth (S. cerevisiae deletion strains, locus YOR080W, strain dia2, hits give low values)?
The normalized growth was 1.

What about the normalized growth (S. cerevisiae deletion strains, locus YOR083W, strain WHI5, hits give low values) of the same compound?
Its normalized growth is 0.965.

And the normalized growth (S. cerevisiae deletion strains, locus YOR106W, strain vam3, hits give low values)?
Its normalized growth is 0.953.

And the normalized growth (S. cerevisiae deletion strains, locus YOR136W, strain idh2, hits give low values)?
Its normalized growth is 0.952.

What about the normalized growth (S. cerevisiae deletion strains, locus YOR144C, strain elg1, hits give low values) of the same compound?
Its normalized growth is 0.946.

What about the normalized growth (S. cerevisiae deletion strains, locus YOR184W, strain ser1, hits give low values) of the same compound?
Its normalized growth is 0.742 (active).

And the normalized growth (S. cerevisiae deletion strains, locus YOR265W, strain rbl2, hits give low values)?
The normalized growth was 0.962.

And the normalized growth (S. cerevisiae deletion strains, locus YOR270C, strain vph1, hits give low values)?
Its normalized growth is 0.801.

What about the normalized growth (S. cerevisiae deletion strains, locus YOR290C, strain snf2, hits give low values) of the same compound?
Its normalized growth is 0.919.

And the normalized growth (S. cerevisiae deletion strains, locus YOR316C, strain cot1, hits give low values)?
Its normalized growth is 0.937.

What about the normalized growth (S. cerevisiae deletion strains, locus YPL051W, strain arl3, hits give low values) of the same compound?
The normalized growth was 0.942.

What about the normalized growth (S. cerevisiae deletion strains, locus YPL055C, strain LGE1, hits give low values) of the same compound?
The normalized growth was 0.888.

What about the normalized growth (S. cerevisiae deletion strains, locus YPL078C, strain atp4, hits give low values) of the same compound?
Its normalized growth is 0.956.

And the normalized growth (S. cerevisiae deletion strains, locus YPL106C, strain sse1, hits give low values)?
The normalized growth was 0.993.

What about the normalized growth (S. cerevisiae deletion strains, locus YPL240C, strain hsp82, hits give low values) of the same compound?
Its normalized growth is 0.969.

And the normalized growth (S. cerevisiae deletion strains, locus YPL241C, strain CIN2, hits give low values)?
The normalized growth was 0.959.

What about the normalized growth (S. cerevisiae deletion strains, locus YPR119W, strain clb2, hits give low values) of the same compound?
Its normalized growth is 0.959.

What about the normalized growth (S. cerevisiae deletion strains, locus YPR141C, strain kar3, hits give low values) of the same compound?
The normalized growth was 0.944.

And the normalized growth (S. cerevisiae deletion strains, locus YPR163C, strain tif3, hits give low values)?
Its normalized growth is 0.937.

And the normalized growth (S. cerevisiae deletion strains, locus YPR167C, strain met16, hits give low values)?
Its normalized growth is 0.942.

And the normalized growth (S. cerevisiae deletion strains, strain wtn01, hits give low values)?
The normalized growth was 0.916.

What about the normalized growth (S. cerevisiae strains, strain wild type, hits give low values) of the same compound?
The normalized growth was 0.928.
